Data published in PubChem BioAssay AID1159580 (chemical genetic matrix, 2015).
“And” between values parts separate entries of the source, which are not always exact repeats. Equal values may be shown once. Hit rate of the full screen: of about 5,500 compounds, about 2,000 (36%) were called active. About 18% were inconclusive and are not listed. No stated cut-off is given here; in the data, active means normalized growth mostly below about 0.91 (no sharp cut-off); inconclusive means no clear call, values can overlap the other calls; inactive means mostly above about 0.92. This is one part of the list.

Test: chemical genetic growth profiling, strain panel (AID 1159580);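 further: tested at 20 µM; growth read once vehicle control cultures reached saturation at 30 °C; 1 = growth at the plate median or of vehicle wells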
Details: S. cerevisiae deletion strains, growth OD

Measured: normalized growth

Oc1ccc2c3c1OC1[C@@H](O)CC[C@@]4(O)[C@@H](C2)N(CC2CCC2)CC[C@]314 (stereo partly specified)
inactive: locus YAL013W, strain DEP1, stronger effect = lower value 1.01 | locus YAL021C, strain ccr4, stronger effect = lower value 0.987 | locus YAL026C, strain drs2, stronger effect = lower value 1.02 | locus YAL030W, strain snc1, stronger effect = lower value 0.981 | locus YBL061C, strain skt5, stronger effect = lower value 0.997 | locus YBR009C, strain hhf1, stronger effect = lower value 1.01 | locus YBR021W, strain FUR4, stronger effect = lower value 1.02 | locus YBR023C, strain chs3, stronger effect = lower value 0.993 | locus YBR171W, strain sec66, stronger effect = lower value 0.974 | locus YBR229C, strain ROT2, stronger effect = lower value 1.02 | locus YBR231C, strain swc5, stronger effect = lower value 0.997 | locus YBR279W, strain paf1, stronger effect = lower value 0.999 | locus YCL011C, strain gbp2, stronger effect = lower value 1.01 | locus YCL016C, strain dcc1, stronger effect = lower value 1.02 | locus YCL029C, strain bik1, stronger effect = lower value 1.03 | locus YCL061C, strain MRC1, stronger effect = lower value 1 | locus YCL069W, strain vba3, stronger effect = lower value 0.993 | locus YCR088W, strain abp1, stronger effect = lower value 1.01 | locus YDL005C, strain med2, stronger effect = lower value 0.989 | locus YDL035C, strain GPR1, stronger effect = lower value 1.02 | locus YDL040C, strain nat1, stronger effect = lower value 1 | locus YDL074C, strain BRE1, stronger effect = lower value 1.04 | locus YDL101C, strain DUN1, stronger effect = lower value 1.02 | locus YDL134C, strain PPH21, stronger effect = lower value 1.02 | locus YDL185W, strain tfp1, stronger effect = lower value 1.02 | locus YDL192W, strain arf1, stronger effect = lower value 1.02 | locus YDR001C, strain nth1, stronger effect = lower value 1.02 | locus YDR069C, strain doa4, stronger effect = lower value 1 | locus YDR101C, strain arx1, stronger effect = lower value 1.01 | locus YDR137W, strain rgp1, stronger effect = lower value 1.01 | locus YDR150W, strain NUM1, stronger effect = lower value 1.02 | locus YDR159W, strain sac3, stronger effect = lower value 0.987 | locus YDR162C, strain NBP2, stronger effect = lower value 1.02 | locus YDR195W, strain ref2 0.974 | locus YDR297W, strain sur2, stronger effect = lower value 1.01 | locus YDR318W, strain mcm21, stronger effect = lower value 1.02 | locus YDR334W, strain swr1, stronger effect = lower value 0.994 | locus YDR335W, strain msn5, stronger effect = lower value 1 | locus YDR388W, stronger effect = lower value 1.01 | locus YDR392W, strain spt3, stronger effect = lower value 1.01 | locus YDR502C, strain sam2, stronger effect = lower value 1.02 | locus YEL003W, strain gim4, stronger effect = lower value 1 | locus YEL037C, strain rad23, stronger effect = lower value 0.988 | locus YEL061C, strain CIN8 (second series), stronger effect = lower value 0.99 | locus YEL061C, strain CIN8, stronger effect = lower value 1.01 | locus YER015W, strain faa2, stronger effect = lower value 0.996 | locus YER016W, strain bim1, stronger effect = lower value 1.01 | locus YER110C, stronger effect = lower value 1.02 | locus YER111C, strain swi4, stronger effect = lower value 0.997 | locus YER155C, strain BEM2 (second series), stronger effect = lower value 0.963 | locus YER155C, strain BEM2, stronger effect = lower value 1.01 | locus YER167W, strain BCK2, stronger effect = lower value 1.02 | locus YFR010W, strain ubp6, stronger effect = lower value 0.978 | locus YGL078C, strain dbp3, stronger effect = lower value 1.01 | locus YGL086W, strain mad1, stronger effect = lower value 1.01 | locus YGL167C, strain pmr1, stronger effect = lower value 0.99 | locus YGL173C, strain kem1, stronger effect = lower value 0.98 | locus YGL227W, strain vid30, stronger effect = lower value 0.986 | locus YGL240W, strain doc1, stronger effect = lower value 1.01 | locus YGL248W, strain PDE1, stronger effect = lower value 1.02 | locus YGL253W, strain hxk2, stronger effect = lower value 1.01 | locus YGR078C, strain PAC10, stronger effect = lower value 1.03 | locus YGR135W, strain pre9, stronger effect = lower value 1.01 | locus YGR229C, strain SMI1, stronger effect = lower value 1.03 | locus YGR252W, strain gcn5, stronger effect = lower value 0.984 | locus YHR013C, strain ard1, stronger effect = lower value 0.973 | locus YHR027C, strain rpn1, stronger effect = lower value 0.996 | locus YHR030C, strain SLT2, stronger effect = lower value 1.02 and 0.983 | locus YHR079C, strain IRE1 (second series), stronger effect = lower value 1.02 | locus YHR079C, strain IRE1, stronger effect = lower value 0.966 | locus YHR094C, strain hxt1, stronger effect = lower value 1.01 | locus YHR129C, strain ARP1, stronger effect = lower value 1 | locus YHR142W, strain chs7, stronger effect = lower value 1.01 | locus YHR200W, strain rpn10, stronger effect = lower value 1.01 | locus YIL066C, strain RNR3, stronger effect = lower value 1.02 | locus YIL073C, strain SPO22, stronger effect = lower value 1.07 | locus YIL125W, strain kgd1, stronger effect = lower value 1.01 | locus YIR030C, strain dcg1, stronger effect = lower value 1.01 | locus YJL092W, strain hpr5, stronger effect = lower value 0.99 | locus YJL095W, strain BCK1 (second series), stronger effect = lower value 0.985 | locus YJL095W, strain BCK1, stronger effect = lower value 1.03 and 0.981 | locus YJL115W, strain asf1, stronger effect = lower value 0.974 | locus YJL129C, strain trk1, stronger effect = lower value 0.974 | locus YJL134W, strain LCB3, stronger effect = lower value 1.01 | locus YJL154C, strain vps35, stronger effect = lower value 0.999 | locus YJL164C, strain tpk1, stronger effect = lower value 1.01 | locus YJL166W, strain qcr8, stronger effect = lower value 0.986 | locus YJL168C, strain set2, stronger effect = lower value 1.01 | locus YJL187C, strain SWE1 (second series), stronger effect = lower value 1.03 | locus YJR043C, strain POL32, stronger effect = lower value 1.04 | locus YJR066W, strain TOR1, stronger effect = lower value 0.905
